This excerpt belongs to a sample that is enriched for hits.
TTR transcr act = increases transthyretin transcription; SH-SY5Y TTR promoter Gaussia luciferase, luminescence; 100% = recombinant luciferase protein wells; activation, % at 16.7 µM; 1.3% of 92,000 active;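 active = activation above the mean of all tested compounds plus 3 SD, cut at about 9.5% in these data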;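 also: cells exposed to compounds for one day before reading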
HuH7 TTR inh = counter-screen for TTR activators: TTR transcription inhibitors in HuH7 cells | inhibition, % at 16.7 µM | shares compounds with TTR transcr act | HuH7 TTR promoter-Gaussia luciferase reporter, luminescence | AID 1117279 | 4% of 1,100 active;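 active = average inhibition above the solvent-only control wells' mean plus 3 SD, cut at about 15% in these data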;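 also: inhibitors lower well luminescence so higher value means more inhibition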
TTR act confirm = human TTR transcription activation, confirmation. activation, % at 16.7 µM. shares compounds with TTR transcr act. AID 1117280. SHSY5Y TTR promoter Gaussia luciferase, luminescence; 100% = purified Lucia enzyme wells, no cells. 1,100 tested, under 10 active;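 active = mean activation above a set limit taken from the earlier primary screen, cut at about 11% in these data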
Of the large screens only hits and unclear results are named; the others gave an inactive call (follow-up assays come after a bar, where shown).

C[C@H]1[C@@H](OC(=O)Nc2ccccc2C(F)(F)F)CC[C@@]23CCCN2C(=O)CCC[C@@H]13	none
COC[C@@H]1CCCN1c1cccc2c1S(=O)(=O)N1CC[C@H](C1)O2	none
Cc1cccc(Cn2cc(COC(=O)Nc3ccc(F)cc3)nn2)c1	none
C[C@@H]1COc2cc(N3CCSCC3)ccc2S(=O)(=O)N1C	none
COC(=O)[C@]12C[C@H](CC(=O)NCc3ccc(C)o3)C(=O)N(Cc3cccc4ccccc34)C1=C[C@H](COCc1ccccc1)O[C@@H]2C	none
O=C(Nc1ccc(C(O)(C(F)(F)F)C(F)(F)F)cc1)c1ccc(F)cc1Cl	none
O=C(COC(=O)CNC(=O)c1ccco1)Nc1ccc(Cl)cn1	none
N#CC1CCN(c2nc(-c3ccc(Br)cc3)cs2)CC1	none
CN(C)S(=O)(=O)c1cc(NC(=O)CSc2cccc[n+]2[O-])ccc1Cl	none
COc1ccc(Oc2c(Cl)cnn(-c3cc(C)cc(C)c3)c2=O)cc1	none
CC(C)[C@H](NC(=O)OCc1ccccc1)C(=O)N[C@@H](Cc1ccccc1)C1(O)CN(C)C(C(=O)NCc2ccccn2)CO1 (stereo not given in full)	none
O=C(OCc1cn(Cc2cccc(Cl)c2)nn1)N1CCOCC1	none
C[C@H]1[C@@H](OC(=O)NCc2ccco2)CC[C@@]23CCCN2C(=O)CCC[C@@H]13	none
CC(C)OP(=O)(O)C(C)NC(=O)OCc1ccccc1 (stereo not given)	none
COc1ccc(C(=O)NCC(=O)OCC(=O)NCCC2=CCCCC2)cc1	none
O=C(NCCc1ccccc1)O[C@H]1CC[C@@]23CCCN2C(=O)CCC[C@H]3C1	none
N#Cc1ccc(NC(=O)OC2CC3CC2[C@H]2CCCCN2C3)cc1 (stereo not given in full)	none
Clc1ccc2nc(CNc3nc(N4CCOCC4)nc4c3ncn4-c3ccsc3)[nH]c2c1	none
N[C@H](C(=O)Nc1ccc(Cl)cc1C(=O)c1ccc[nH]1)c1ccccc1	none
O=C(NCc1ccccc1)c1cc(=O)c2ccccc2o1	TTR transcr act 26.2 | HuH7 TTR inh inactive | TTR act confirm inactive
COc1ccc(/C=C/C(=O)NC2=NCCS2)c(OC)c1	none
O=C(CSc1cccc[n+]1[O-])Nc1ccc(Cl)cc1F	TTR transcr act 11.1 | HuH7 TTR inh inactive | TTR act confirm inactive
CC(=O)O[C@H]1C[C@@H](n2cnc3c(Cl)ncnc32)[C@@H]2OC(C)(C)O[C@@H]21	none
Cc1nc(SCc2ccccc2)c([N+](=O)[O-])[nH]1	none
CC(C)N1CCCCC(NC(=O)COCc2ccccc2)C1=O (stereo not given)	none
C#CCOCCOCCOCCNc1nc(N2CCN(C(=O)Cn3cc(CCO)nn3)CC2)nc(N2CCN(C(=O)[C@H]([C@@H](C)O)n3cc(CCCCN)nn3)CC2)n1	TTR transcr act 11 | HuH7 TTR inh inactive | TTR act confirm inactive
O=S(=O)(Nc1cccc2ccccc12)c1cccc2nonc12	none
O=C(OCc1ccccc1F)c1cc2ccccc2cc1O	TTR transcr act 10.7 | HuH7 TTR inh inactive | TTR act confirm inactive
Nc1nonc1C(=O)NCCNc1ccc([N+](=O)[O-])cc1	none
COc1ccc(C2CC(c3ccc(OC)c(OC)c3)=NN2S(C)(=O)=O)cc1 (stereo not given)	none
CCC[C@H]1[C@@H](N(C)CC2CCCCC2)CC[C@@]23CCCN2C(=O)CCC[C@@H]13	none
Cc1ccc(NC(=S)Nc2cccc(-c3n[nH]c(=S)o3)c2)cc1	TTR transcr act 74 | HuH7 TTR inh inactive | TTR act confirm inactive
CCCCCCCCN1C(=O)[C@@H](CC(=O)N2CCCCC2)C[C@@]2(C(=O)OC)C1=C[C@H](COCc1ccccc1)O[C@@H]2C	none
Cc1cc(C)cc(OCC(=O)NNC(=O)c2ccoc2C)c1	none
Cc1ccc(Cn2cc(COC(=O)N3CCOCC3)nn2)cc1	none
CCCCOCCCNC(=O)C[C@H]1C[C@@]2(C(=O)OC)C(=C[C@H](COCc3ccccc3)O[C@@H]2C)N(Cc2ccc(Cl)cc2Cl)C1=O	none
Cc1ccc(NC(=O)OC2CC3CC2[C@H]2CCCCN2C3)cc1C (stereo not given in full)	none
O=C(OCc1cn(Cc2cccc(Cl)c2)nn1)N1CCCC1	none
Cc1coc2c(C)c3oc(=O)c4c(c3cc12)CCCC4	TTR transcr act 12 | HuH7 TTR inh inactive | TTR act confirm inactive
O=C(NNS(=O)(=O)c1ccc(F)cc1F)c1csc(-c2cccnc2)n1	TTR transcr act 19 | HuH7 TTR inh inactive | TTR act confirm inactive
O=C(NNC(=O)c1ccccc1O)c1ccc(Br)cc1	none

Assay outcomes as filed in PubChem.
